# Where a name gives a salt, the structure may show the parent alone.
# How the values were obtained:
# Conditions in all cases: incubation time: 27 h, anaerobic, 37 °C;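 for the amine columns active = adjusted P below 0.05 in both replicates with a change the same way and a mean fold change under 0.8 or over 1.25; inactive = the rest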
# [1] = tested on: Clostridium sporogenes DSM 1664; test: growth (OD595) fold change vs plate DMSO controls (fold change (ratio)); higher = more growth
# Procedure, shortened: (§1)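 Shaken 96-well cultures in mGAM, grown anaerobically for 27 h at 37 °C, were read at 595 nm. OD came from blank-subtracted readings, corrected for background with 20 µM compound solutions in water and scaled by a calibration factor of 5. Growth is the fold change versus the plate's median DMSO control. Values average 2 biological replicates, and any fold change above 1.5 is NA.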
# [2] = tested on: Escherichia coli IAI1; test: as above
# Procedure, shortened: as §1
# [3] = tested on: Klebsiella aerogenes DSM 30053; test: as above
# Procedure, shortened: as §1
# [4] = tested on: Ruminococcus gnavus DSM 108212; test: as above
# Procedure, shortened: as §1
# [5] = tested on: Klebsiella aerogenes DSM 30053; test: fold change of Histamine concentration vs plate DMSO controls (fold change (ratio)); higher = more amine produced, active = hit call of the paper (significant change in both replicates, either direction)
# Procedure, shortened: (§2)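 Each value is the fold change relative to DMSO-only wells on the same plate. Four gut bacterial strains were grown anaerobically in mGAM at 37 °C for 27 h in 80 µL wells, starting at OD 0.1 before a 1:1 dilution, with compounds at 20 µM final (sweeteners 50 µM). Whole cultures were extracted with cold acetonitrile/methanol containing 0.1% formic acid, centrifuged, and amines were quantified by LC–triple-quadrupole MS (dynamic MRM) against external calibration curves with within-batch drift correction. Values are means of 2 biological replicates.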
# [6] = tested on: Clostridium sporogenes DSM 1664; test: fold change of Tryptamine concentration vs plate DMSO controls (fold change (ratio)); higher = more amine produced, active = hit call of the paper (significant change in both replicates, either direction)
# Procedure, shortened: as §2
# [7] = tested on: Ruminococcus gnavus DSM 108212; test: as above
# Procedure, shortened: as §2
# [8] = tested on: Escherichia coli IAI1; test: fold change of Putrescine concentration vs plate DMSO controls (fold change (ratio)); higher = more amine produced, active = hit call of the paper (significant change in both replicates, either direction)
# Procedure, shortened: as §2
# [9] = tested on: Klebsiella aerogenes DSM 30053; test: as above
# Procedure, shortened: as §2
# [10] = tested on: Escherichia coli IAI1; test: fold change of Cadaverine concentration vs plate DMSO controls (fold change (ratio)); higher = more amine produced, active = hit call of the paper (significant change in both replicates, either direction)
# Procedure, shortened: as §2
# [11] = tested on: Klebsiella aerogenes DSM 30053; test: as above
# Procedure, shortened: as §2
# [12] = tested on: Ruminococcus gnavus DSM 108212; test: fold change of 2-Phenylethylamine concentration vs plate DMSO controls (fold change (ratio)); higher = more amine produced, active = hit call of the paper (significant change in both replicates, either direction)
# Procedure, shortened: as §2
SMILES,growth [1],growth [2],growth [3],growth [4],fold change of Histamine concentration [5],fold change of Tryptamine concentration [6],fold change of Tryptamine concentration [7],fold change of Putrescine concentration [8],fold change of Putrescine concentration [9],fold change of Cadaverine concentration [10],fold change of Cadaverine concentration [11],fold change of 2-Phenylethylamine concentration [12]
CCCCCCCCc1c(CC)nc2ncnn2c1N (20 µM),1.11,1.05,1.04,1.16,0.991 (inactive),1.03 (inactive),0.997 (inactive),1.01 (inactive),1.01 (inactive),1.04 (inactive),1.01 (inactive),0.968 (inactive)
Cc1cc(N)c2ccccc2[n+]1CCCCCCCCCC[n+]1c(C)cc(N)c2ccccc21 [Dequalinium dichloride] (20 µM),0.993,0.99,1.11,0.565,0.873 (inactive),0.951 (inactive),0.896 (inactive),0.933 (inactive),1 (inactive),0.968 (inactive),1.01 (inactive),0.921 (inactive)
COc1ccccc1OCCNCC(O)COc1cccc2[nH]c3ccccc3c12 (stereo not given) [Carvedilol] (20 µM),0.934,0.974,0.98,1.01,0.972 (inactive),1.03 (inactive),0.977 (inactive),0.987 (inactive),0.98 (inactive),1.02 (inactive),0.989 (inactive),0.998 (inactive)
C#CCN(C)CCCOc1ccc(Cl)cc1Cl [Clorgyline hydrochloride] (20 µM),1.02,0.993,0.95,0.97,1.04 (inactive),0.96 (inactive),0.971 (inactive),0.968 (inactive),0.984 (inactive),0.983 (inactive),0.991 (inactive),0.974 (inactive)
COC(=O)Nc1nc2cc(C(=O)c3ccc(F)cc3)ccc2[nH]1 [Flubendazol] (20 µM),0.949,1.04,1.12,1.04,0.979 (inactive),1 (inactive),0.934 (inactive),0.943 (inactive),1.02 (inactive),0.956 (inactive),1.01 (inactive),0.919 (inactive)
CCc1cccc(CC)c1NC(=O)CN(CC(=O)O)CC(=O)O [Etifenin] (20 µM),1.08,1,1.08,1.1,0.925 (inactive),1.02 (inactive),0.951 (inactive),0.998 (inactive),1 (inactive),0.987 (inactive),1.02 (inactive),0.924 (inactive)
OCc1cc(C(O)CNCCCCCCOCCCCc2ccccc2)ccc1O (stereo not given) [Salmeterol] (20 µM),1.17,1.02,1,0.975,1.04 (inactive),1.04 (inactive),0.936 (inactive),1.07 (inactive),0.975 (inactive),1.02 (inactive),0.986 (inactive),0.981 (inactive)
CO[C@@]1(NC(=O)C2SC(=C(C(N)=O)C(=O)O)S2)C(=O)N2C(C(=O)O)=C(CSc3nnnn3C)CS[C@@H]21 (stereo not given in full) [Cefotetan] (20 µM),0,0.0332,0.987,1.17,0.528 (active),0.0152 (active),1.08 (inactive),0.606 (inactive),0.978 (inactive),2.18 (active),1.1 (inactive),1.1 (inactive)
CN1CCN(C(c2ccccc2)c2ccccc2)CC1 [Cyclizine hydrochloride] (20 µM),0.981,0.984,0.972,1.16,1.07 (inactive),0.968 (inactive),0.996 (inactive),1 (inactive),1 (inactive),1.02 (inactive),0.987 (inactive),1.03 (inactive)
CC(=O)Nc1cccc(O)c1 [Metacetamol] (20 µM),0.961,1.03,1.01,0.966,1.01 (inactive),0.941 (inactive),0.999 (inactive),1.02 (inactive),0.992 (inactive),1 (inactive),0.988 (inactive),0.962 (inactive)
Cn1cc(C(=O)[C@@H]2CCc3[nH]cnc3C2)c2ccccc21 [Ramosetron hydrochloride] (20 µM),0.928,0.966,1,0.964,0.964 (inactive),1.02 (inactive),1 (inactive),0.969 (inactive),1.01 (inactive),1.11 (inactive),0.997 (inactive),1.04 (inactive)
Oc1cc(O)c2c(c1)O[C@H](c1ccc(O)c(O)c1)[C@@H](O)C2 [Cianidanol] (20 µM),1.04,0.998,0.998,1.06,1.03 (inactive),1.26 (active),0.867 (inactive),0.977 (inactive),0.95 (inactive),0.859 (inactive),0.993 (inactive),0.978 (inactive)
CCCN[C@H]1CCc2nc(N)sc2C1 [Pramipexole dihydrochloride] (20 µM),0.931,0.975,1.01,1.01,1.05 (inactive),0.946 (inactive),0.974 (inactive),0.977 (inactive),1.05 (inactive),0.98 (inactive),1.01 (inactive),0.923 (inactive)
CCC1=C(C)CN(C(=O)NCCc2ccc(S(=O)(=O)NC(=O)N[C@H]3CC[C@H](C)CC3)cc2)C1=O [Glimepiride] (20 µM),1.02,1.03,1.02,0.969,0.985 (inactive),0.934 (inactive),0.995 (inactive),0.976 (inactive),0.997 (inactive),1.04 (inactive),0.993 (inactive),1.02 (inactive)
NCCCCCC(=O)O [Aminocaproic acid] (20 µM),0.927,1.04,1.04,1.06,0.969 (inactive),1.08 (inactive),1.04 (inactive),1.11 (inactive),0.996 (inactive),0.983 (inactive),1.02 (inactive),1.09 (inactive)
CC(=O)/N=c1/sc(S(N)(=O)=O)nn1C [Methazolamide] (20 µM),1.08,1.07,1.01,0.848,0.962 (inactive),1.02 (inactive),1.07 (inactive),0.979 (inactive),0.981 (inactive),0.958 (inactive),0.996 (inactive),1.12 (inactive)
C=CC1=C(C(=O)O)N2C(=O)[C@@H](NC(=O)/C(=N\O)c3csc(N)n3)[C@H]2SC1 [Cefdinir] (20 µM),0,0,0.757,0,1.22 (inactive),0.0307 (active),0.04 (active),0.208 (active),0.979 (inactive),0.77 (inactive),1.03 (inactive),0.0439 (active)
CO[C@@]1(NC(=O)C(C(=O)O)c2ccc(O)cc2)C(=O)N2C(C(=O)O)=C(CSc3nnnn3C)CO[C@@H]21 (stereo not given in full) [Moxalactam disodium salt] (20 µM),0,0.0889,1.02,0.0817,0.893 (inactive),0.0273 (active),0.06 (active),1.5 (inactive),1.02 (inactive),2 (active),1.02 (inactive),0.0586 (active)
CNCCCN1c2ccccc2CCc2ccccc21 [Desipramine hydrochloride] (20 µM),0.96,1.09,0.971,1.12,1.06 (inactive),0.982 (inactive),0.946 (inactive),1.01 (inactive),1.01 (inactive),1.56 (inactive),0.987 (inactive),0.934 (inactive)
O=C(OCCOCCO)c1ccccc1Nc1cccc(C(F)(F)F)c1 [Etofenamate] (20 µM),1.2,1.09,1.1,1.2,0.902 (inactive),0.955 (inactive),0.883 (inactive),1.05 (inactive),0.998 (inactive),1.02 (inactive),1.02 (inactive),0.861 (inactive)
N#Cc1ccc(Oc2ccc3c(c2)COB3O)cc1 [Crisaborole] (20 µM),1.06,0.983,1.02,1.12,0.998 (inactive),0.95 (inactive),0.688 (active),1.03 (inactive),0.987 (inactive),1 (inactive),0.994 (inactive),0.799 (inactive)
"c1cc2ccc3ccc4ccc5cccc6c(c1)c2c3c4c56 [Benzo-[g,h,i]perylene] (20 µM)",0.921,1.01,1.06,1.05,1.04 (inactive),1.02 (inactive),0.905 (inactive),1.04 (inactive),1.01 (inactive),1 (inactive),0.976 (inactive),0.88 (inactive)
CC(C)C(=O)c1c(C(C)C)nn2ccccc12 [Ibudilast] (20 µM),0.946,0.973,1.02,0.991,1.02 (inactive),0.996 (inactive),1.08 (inactive),1.26 (inactive),0.984 (inactive),0.987 (inactive),0.997 (inactive),1.09 (inactive)
CCOc1ccccc1OCC1CNCCO1 (stereo not given) [Viloxazine hydrochloride] (20 µM),0.836,0.991,0.986,0.675,0.986 (inactive),1.03 (inactive),0.572 (active),1.06 (inactive),1 (inactive),0.971 (inactive),0.992 (inactive),0.696 (active)
CO[C@H]1/C=C/O[C@@]2(C)Oc3c(C)c(O)c4c(O)c(c(/C=N/N5CCN(C6CCCC6)CC5)c(O)c4c3C2=O)NC(=O)/C(C)=C\C=C\[C@H](C)[C@H](O)[C@@H](C)[C@@H](O)[C@@H](C)[C@H](OC(C)=O)[C@@H]1C [Rifapentine] (20 µM),0.0116,0.42,0.784,0.198,0.572 (active),0.0208 (active),0.145 (active),0.829 (inactive),0.583 (active),1.92 (active),1.06 (inactive),0.128 (active)

# Source: the supplement of paper PMC12494721
